From PMC12864922, “TDP-43 directly inhibits mRNA accumulation in neurites through modulation of mRNA stability”
In all, about 9,900 sequences were measured (“r (bound/input frequency ratio)”: median about 0.7, highest 2% from about 6.5 on). Many of the other results were omitted from the sample, so the highest values are more common in it than they were.

B1: ENSMUSG00000031028.145|Tub (ssRNA)
RNA: GGGAGUUCUACAGUCCGACGAUCGCUUCGAUAUCCGCAUGCUAACAGGAUCUAGGUCACCAUUCAAGUAAUGGUAUGCUUCAGGAAGAAUGUCCUCUCUGGGAAGACUCAGCUCCCAUUAUUGCCAGCAUGCCAUGAUCAGUGAGGGCUGUGUGCCAUGCUUAGGGGGAUGGCGCAGGGUGAGGGGAGCAGAGGAUAUUUUAGGGCCACAAGAGCUCAGAGGUAGCGGACCUCUGUGUGGUUCACCAACAGCAAUGCUGAUCCCUGAGUAUAGGGCACAUGUCUCUUGGUUACCUCACUGGUUCUCUUGCGGUCGCACUAGUGUGGAAUUCUCGGGUGUCAAGG
B2: ENSMUSG00000061578.1426|Ksr2 (ssRNA)
RNA: GGGAGUUCUACAGUCCGACGAUCGCUUCGAUAUCCGCAUGCUACUCUUCCUUUUCCUUUUUAGAUCUGUCUUGCUCUCUGUCUCUCUCACUCAUUGCCAACAUGUUGCUGGGAAAGAAUAUUUGAUUUAGAUGCCAAUCAGGAAGGCAAGUAGGAUGGAUGGAUGAGUGAGUGGAUAGGUAGGUAUAUAAAUGGAUGGAUGGGUGAUGGAUGGGUAAAUGAAUGGAUAGGUAUGUGAAUGAAUGGAUGAUGGAUGAAUGGAUGGGUAGGUGGGUAGAUAGGUAUAUGAAUGAAUGGAUGAAUGCUCUUGCGGUCGCACUAGUGUGGAAUUCUCGGGUGUCAAGG
B3: ENSMUSG00000043670.185|Diras1|17:21;114:118;148:152;162:171;177:184;217:221;250:260 (ssRNA)
RNA: GGGAGUUCUACAGUCCGACGAUCGCUUCGAUAUCCGCAUGCUAGCCUCUUUGCUGGUCAACACAACUCUGGAGACUGUCCCCCAUGUCUGCCCUGAGUUACGGAGCCCCUGUGGUAUCUGCGAGACUGUCCAGGAGACUUGAGUGGCUCCUGGGCCACACACCCACCCAGAUGAGGGUGACUUAGAAUUCACACAUUAUGUGCCACACACACACGAUGGCACACACACUGUCUUGGGAUGGGGUGUUCUUGCACCACUUACACAUCUUAGUGAGACCACAGUGUAAGUGGCCCACACACACACCUCUUGCGGUCGCACUAGUGUGGAAUUCUCGGGUGUCAAGG
B4: ENSMUSG00000029028.9|Lrrc47 (ssRNA)
RNA: GGGAGUUCUACAGUCCGACGAUCGCUUCGAUAUCCGCAUGCUAAUCCAAGACGGACCUGAUCACCCUCCCUCCCCACGUGACUGUGGUCCGCUGACAGGCUCCUGUAGGUGUGGGUGUGCUGUAGGUGUCUGUGUGGGUGUGGGUGUGCUGUAGGUGUCUGUGUGGGUGUGGGUGUGCUAUAGGUAUCUGUGGGUGUGCUGUAGGUGUCUGUGUGGGUGUGCUGUAGGUGUCUGUGUAGGUGUGGGUGUGCUGUAGGUGUCUGUGUGGGUGUGCUAGGUGUCUGUAUAGGUGUGGGUGUGCUGCUCUUGCGGUCGCACUAGUGUGGAAUUCUCGGGUGUCAAGG
B5: ENSMUSG00000029028.6|Lrrc47 (ssRNA)
RNA: GGGAGUUCUACAGUCCGACGAUCGCUUCGAUAUCCGCAUGCUACUUGAAGGUGGUGUACCCAUCCAAGACGGACCUGAUCACCCUCCCUCCCCACGUGACUGUGGUCCGCUGACAGGCUCCUGUAGGUGUGGGUGUGCUGUAGGUGUCUGUGUGGGUGUGGGUGUGCUGUAGGUGUCUGUGUGGGUGUGGGUGUGCUAUAGGUAUCUGUGGGUGUGCUGUAGGUGUCUGUGUGGGUGUGCUGUAGGUGUCUGUGUAGGUGUGGGUGUGCUGUAGGUGUCUGUGUGGGUGUGCUAGGUGUCUGUCUCUUGCGGUCGCACUAGUGUGGAAUUCUCGGGUGUCAAGG
B6: ENSMUSG00000029028.8|Lrrc47 (ssRNA)
RNA: GGGAGUUCUACAGUCCGACGAUCGCUUCGAUAUCCGCAUGCUAGUACCCAUCCAAGACGGACCUGAUCACCCUCCCUCCCCACGUGACUGUGGUCCGCUGACAGGCUCCUGUAGGUGUGGGUGUGCUGUAGGUGUCUGUGUGGGUGUGGGUGUGCUGUAGGUGUCUGUGUGGGUGUGGGUGUGCUAUAGGUAUCUGUGGGUGUGCUGUAGGUGUCUGUGUGGGUGUGCUGUAGGUGUCUGUGUAGGUGUGGGUGUGCUGUAGGUGUCUGUGUGGGUGUGCUAGGUGUCUGUAUAGGUGUGGGUCUCUUGCGGUCGCACUAGUGUGGAAUUCUCGGGUGUCAAGG
B7: ENSMUSG00000029028.10|Lrrc47|60:64;66:70;82:87;89:93;95:99;111:116;118:122;124:128;145:149;161:166;168:172;184:188;191:195;197:201;213:218;220:224;241:245;247:2 … (ssRNA)
RNA: GGGAGUUCUACAGUCCGACGAUCGCUUCGAUAUCCGCAUGCUAGACGGACCUGAUCACCCUCCCUCCCCACGUGACUGUGGUCCGCUGACAGGCUCCUGUAGCACACGCACACCUGUAGGUGUCACACACGCACACGCACACCUGUAGGUGUCACACACGCACACGCACACCUAUAGGUAUCUGUGGCACACCUGUAGGUGUCACACACGCACACCUGUAGGUGUCACACAAGCACACGCACACCUGUAGGUGUCACACACGCACACCUAGGUGUCUGUAUAGCACACGCACACCUGUAGAUGCUCUUGCGGUCGCACUAGUGUGGAAUUCUCGGGUGUCAAGG
B8: ENSMUSG00000029028.7|Lrrc47 (ssRNA)
RNA: GGGAGUUCUACAGUCCGACGAUCGCUUCGAUAUCCGCAUGCUAGGUGGUGUACCCAUCCAAGACGGACCUGAUCACCCUCCCUCCCCACGUGACUGUGGUCCGCUGACAGGCUCCUGUAGGUGUGGGUGUGCUGUAGGUGUCUGUGUGGGUGUGGGUGUGCUGUAGGUGUCUGUGUGGGUGUGGGUGUGCUAUAGGUAUCUGUGGGUGUGCUGUAGGUGUCUGUGUGGGUGUGCUGUAGGUGUCUGUGUAGGUGUGGGUGUGCUGUAGGUGUCUGUGUGGGUGUGCUAGGUGUCUGUAUAGGUCUCUUGCGGUCGCACUAGUGUGGAAUUCUCGGGUGUCAAGG
B9: ENSMUSG00000029028.10|Lrrc47 (ssRNA)
RNA: GGGAGUUCUACAGUCCGACGAUCGCUUCGAUAUCCGCAUGCUAGACGGACCUGAUCACCCUCCCUCCCCACGUGACUGUGGUCCGCUGACAGGCUCCUGUAGGUGUGGGUGUGCUGUAGGUGUCUGUGUGGGUGUGGGUGUGCUGUAGGUGUCUGUGUGGGUGUGGGUGUGCUAUAGGUAUCUGUGGGUGUGCUGUAGGUGUCUGUGUGGGUGUGCUGUAGGUGUCUGUGUAGGUGUGGGUGUGCUGUAGGUGUCUGUGUGGGUGUGCUAGGUGUCUGUAUAGGUGUGGGUGUGCUGUAGAUGCUCUUGCGGUCGCACUAGUGUGGAAUUCUCGGGUGUCAAGG
B10: ENSMUSG00000031028.612|Tub|38:42 (ssRNA)
RNA: GGGAGUUCUACAGUCCGACGAUCGCUUCGAUAUCCGCAUGCUAUGAGCAGCUAGAGCAUUUGAGCAACCCAUGUAAUCUUACACAUUCCCUCCCUGUAAGAAGGCCUGUCAGAGCUUGCUGUAGGAGUUAGGGUAAAUGAAAGUUAGUCCUGGCUCUCAUCACCACCUUUCCUAGCUCAUCACUGUGCCUUCUUUCUUCCCUAAGAAAGACAAUGCACCCCUCUCUUCUGUUCUCCUGCCCCUUCGCCCCCACUGAGGUCCAGGUAGAGCAGAUGAGGCUGAAAUGUAGAGUGUUCUAUAGAGCUCUUGCGGUCGCACUAGUGUGGAAUUCUCGGGUGUCAAGG
B11: ENSMUSG00000043670.77|Diras1|85:90 (ssRNA)
RNA: GGGAGUUCUACAGUCCGACGAUCGCUUCGAUAUCCGCAUGCUAGGAUCUGAAAACAGGGACCUGGCUAAGGAACUGCUCAUCCCAGUCAGGCCCAGAGAGGUUACCUUGCCUCUCCAUCUCUGUCCCACACACCCCAGCCAUGCCCACUGUCCCUGUCCCUCACAUUCUAUCACUGUGACCUCUGGGGAGUGCCCAUUGACCUCAUCUUCCUUCACUAAUAUCUUAUUUCUUUCACCUGAUCCUGUCCUUUCCCCGUGACCUCUGACCUGUGGCCUUCCCUGGGUCCAGAACACCCCUGUCCUCUCUUGCGGUCGCACUAGUGUGGAAUUCUCGGGUGUCAAGG
B12: ENSMUSG00000090935.47|Synj2bp (ssRNA)
RNA: GGGAGUUCUACAGUCCGACGAUCGCUUCGAUAUCCGCAUGCUAGCGGGAUGUGCUGUGUCCCUGAGAGUACAGCACAGGGUAGGUAUUACCUGCACCUGGAUAUGGGACAGUAGGCUUUUACACUGUUCUUGUGAAUAGGUUUGUAAGCUUCAAAGUCUGCUUUACUUUAUCUUCUGUUAUGAUUGCCUUUGUCAGCAUAGGCAGGAGUCCUUUAGGAUUUCUGCCUAUCAGUAAAAGAAGUAUGUAACCCAAGUUCUACCUUCAGUGGAUUAAAGUUUCAUUAAGUGAAAAUGGAAAGAAAGCUCUUGCGGUCGCACUAGUGUGGAAUUCUCGGGUGUCAAGG
B13: ENSMUSG00000058297.314|Spock2 (ssRNA)
RNA: GGGAGUUCUACAGUCCGACGAUCGCUUCGAUAUCCGCAUGCUAGCUGAGGCUUCCAGGACAAAGCCCCAGUCUGGCUCUCCCCCAGCCUCUCAGGGGCACUGGCUGGUCACAUCCACUGAGUAUUGAUCGGUUGGACUUUAGGGAAGAGCCUCCUCCUUCCCAUUCCUUUCUGCCACCCUGGAAUGGCCACCUUAAUCGUCAUCUCCUCGGGGGGAAUACGGAAAUGUCACCAAGCUCCAUAAAGUGCUUCUCAUUCCACGACACAGUUCUGACUCUCCGGGUGACUGUCACCUGCUCCCAUCCUCUUGCGGUCGCACUAGUGUGGAAUUCUCGGGUGUCAAGG

Each binder was assayed against TDP-43 (Homo sapiens, UniProt Q13148 1-414) (assay: RNA Bind-n-Seq with designed 260-mer pool; 25 mM Tris-HCl, 150 mM KCl, 3 mM MgCl2, BSA (printed 500 mg/mL), 20 units/mL SUPERase IN; pH not stated; 500 nM RNA pool, 1 h, 4 C; TDP-43 5, 50, 500 nM; high values mean tight binding). Settings: protein: recombinant; tags: SBP (GST cleaved off with PreScission; pGEX-GST-SBP).
Summary of the method: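 In 25 mM Tris-HCl, 150 mM KCl, 3 mM MgCl2, BSA and SUPERase IN, 500 nM of an in vitro-transcribed 260-nt 3′ UTR oligo pool was incubated for 1 h at 4 °C with SBP-tagged TDP-43 (5, 50 or 500 nM) captured on streptavidin beads. RNA remaining after washes was biotin-eluted, reverse transcribed, PCR-amplified and sequenced. Binding, R, is the bound-sample abundance of each oligo, normalized to mapped reads, divided by its abundance in input. Each duplicate used a separate, independent protein batch.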

Sequence of TDP-43 (Q13148 whole entry): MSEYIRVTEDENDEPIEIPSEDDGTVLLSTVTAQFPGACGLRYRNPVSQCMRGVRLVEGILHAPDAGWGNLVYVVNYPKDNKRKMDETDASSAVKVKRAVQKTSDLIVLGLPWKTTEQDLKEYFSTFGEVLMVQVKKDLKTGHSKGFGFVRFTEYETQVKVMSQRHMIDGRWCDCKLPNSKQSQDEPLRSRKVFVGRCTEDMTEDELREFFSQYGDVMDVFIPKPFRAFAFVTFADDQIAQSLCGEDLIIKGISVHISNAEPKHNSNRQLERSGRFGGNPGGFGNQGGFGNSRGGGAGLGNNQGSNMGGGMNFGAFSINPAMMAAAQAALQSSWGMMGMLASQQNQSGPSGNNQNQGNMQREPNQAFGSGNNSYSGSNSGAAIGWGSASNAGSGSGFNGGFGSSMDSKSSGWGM

Binder	binding signal
B1	0.682 R (bound/input frequency ratio)
B2	4.09 R (bound/input frequency ratio)
B3	0.956 R (bound/input frequency ratio)
B4	6.63 R (bound/input frequency ratio)
B5	5.29 R (bound/input frequency ratio)
B6	5.96 R (bound/input frequency ratio)
B7	1.07 R (bound/input frequency ratio)
B8	5.82 R (bound/input frequency ratio)
B9	6.52 R (bound/input frequency ratio)
B10	1.48 R (bound/input frequency ratio)
B11	2.44 R (bound/input frequency ratio)
B12	1.42 R (bound/input frequency ratio)
B13	1.1 R (bound/input frequency ratio)
